The whole screen tested about 16,000 compounds, of which about 5,700 (36%) were called active. Roughly 24% stayed inconclusive and do not appear here. The list shows a part of the results. A number with no mark means an inactive call. The call rests on the fitted dose curve; in most records, active means well fitted curve in the direction sought with a large enough effect; inconclusive means small, poorly fitted or top-dose-only effect, or effect the other way; inactive means no such curve, though single readings can be large or run the other way.
What follows are compounds tested against Cytochrome P450 1A2 (Homo sapiens) (UniProt P05177) (assay: Cytochrome panel assay with activity outcomes). Conditions: recombinant CYP, pro-luciferin dealkylation, luminescence, p450-cyp1a2; series mostly up to 57.1 µM.
Sequence of Cytochrome P450 1A2 (Homo sapiens) (P05177 whole entry, looked up): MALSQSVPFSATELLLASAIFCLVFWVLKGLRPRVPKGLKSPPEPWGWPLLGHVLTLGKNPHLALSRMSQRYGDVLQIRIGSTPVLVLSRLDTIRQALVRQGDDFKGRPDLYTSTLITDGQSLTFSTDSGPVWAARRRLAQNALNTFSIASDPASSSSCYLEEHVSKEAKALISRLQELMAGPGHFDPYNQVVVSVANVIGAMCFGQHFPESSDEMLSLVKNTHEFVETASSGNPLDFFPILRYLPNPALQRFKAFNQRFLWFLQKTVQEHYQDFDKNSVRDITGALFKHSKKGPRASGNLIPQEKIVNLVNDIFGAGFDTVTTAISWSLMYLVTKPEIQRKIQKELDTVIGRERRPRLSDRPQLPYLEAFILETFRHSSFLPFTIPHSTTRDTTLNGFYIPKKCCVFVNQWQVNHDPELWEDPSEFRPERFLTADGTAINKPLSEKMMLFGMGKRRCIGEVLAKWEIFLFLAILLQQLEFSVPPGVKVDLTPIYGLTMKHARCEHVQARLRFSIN
On the % scale 0 is the no-effect control and ±100 the full control effect.

SMILES | AC50 | activity, negative = inhibition
O=C(O)/C=C\C(=O)Nc1ccccn1 |  | -5.8% [at 11.4 µM]
Cc1cc(NC(=O)C2C3C(=O)N(Cc4ccc(Cl)cc4)C(C(=O)NC(C)(C)C)C34C=CC2(C)O4)no1 (stereo not drawn) | inactive | 
CCOc1ccc(/C(O)=C2\C(=O)C(=O)N(CCOCCO)C2c2ccccc2OC)cc1 (stereo not drawn) | inactive | 
Cc1cc(Cl)ccc1NC(=O)CN1CCC(C(O)(c2ccccc2)c2ccccc2)CC1 | inactive | 
O=C(COc1ccc(Cl)cc1Cl)N/N=C/CCc1ccccc1 | 1000 nM (active) | 
O=C(OCC#CCSc1nnc(-c2cccc3ccccc23)o1)c1ccco1 | 398 nM (active) | 
Cc1cccc(CN2CCN(CC(=O)O)C2=O)c1 | inactive | 
Cc1ncc([N+](=O)[O-])n1CC(C)O (stereo not drawn) | inactive | 
C[C@@](N)(Cc1ccc(O)c(O)c1)C(=O)O | inactive | 
COc1ccc(NC(=O)Cn2cccc2)c(OC)c1 | 5010 nM (active) | 
Cc1ccc(-c2c3c(nc4sc(C(N)=O)c(N)c24)CCC3)cc1 | 3550 nM (active) | 
CN(C(=O)c1ccncc1)c1ccccc1 |  | -13.8% [at 11.4 µM]
COc1cccc(-c2nccc(NCc3ccccc3)n2)c1 | 501 nM (active) | 
O=C1NC(=O)C(c2ccccc2)(c2ccccc2)N1 | inactive | 
COC(=O)CNC(=O)/C=C/c1ccc(OC)cc1 | 12600 nM (active) | 
CC(C)C(CCNC(=O)CC(Cc1ccccc1)c1ccco1)c1ccco1 (stereo not drawn) | inactive | 
CC(=O)Nc1c(C(=O)N2CCOCC2)cnn1-c1ccc(C)c(C)c1 | inactive | 
c1ccc2c(c1)CCCc1cc(NCCN3CCOCC3)nnc1-2 | inactive | 
Cc1cccc([C@@H]2CN(C)CCc3c2cc(O)c(O)c3Cl)c1 | inactive | 
Cc1ccc(NC(=O)CCN2C(=O)c3ccncc3C2=O)cc1 | inactive | 
CNc1nc(-c2ccccc2OC)nc2ccccc12 | 398 nM (active) | 
CCCCc1ccc(NC(=S)NCc2cccs2)cc1 | 8910 nM (active) | 
NS(=O)(=O)c1ccc(N=Nc2cc3ccccc3c(C(=O)O)c2O)cc1 | 1000 nM (active) | 
O=C(O)c1ccc(/C=N\N=C2c3ccccc3-c3ccccc32)cc1 | 126 nM (active) | 
COc1cccc(Cn2c(=O)c(-c3cc(F)cc(F)c3)nc3cnc(N4CCNCC4)nc32)c1 | inactive | 
O=C(/C=C\C=C/c1ccc2c(c1)OCO2)N1CCCCC1 | 3160 nM (active) | 

SMILES | AC50 | activity, negative = inhibition
Cc1ccc(CN2C(=O)CCC2C(=O)NCc2cccnc2)cc1 (stereo not drawn) | inactive | 
O=C(O)c1cc2ccccc2c(S(=O)(=O)O)c1O |  | 6.64% [at 11.4 µM]
CC(C)[C@H](N)c1nnc(SC/C=C/c2ccccc2)o1 | 631 nM (active) | 
O=C1[C@H]2[C@H]3[C@H](O)[C@H](O)C/C(=N/OC[C@@H](O)COCc4ccco4)[C@@H]3CC[C@@H]2C(=O)N1Cc1ccccc1 |  | 11.1% [at 11.4 µM]
O=C1c2ccccc2C(=O)N1CCCCN(C(=O)c1ccc([N+](=O)[O-])cc1)c1ccc(Cl)cc1 | inactive | 
C=CCC(C(=O)OC)(C(=O)OC)c1ccc([N+](=O)[O-])cn1 | inactive | 
CCOc1ccccc1-n1nnnc1SCC(=O)Nc1cc(C)on1 |  | -7% [at 11.4 µM]
COc1ccccc1CCn1c(=O)c(-c2ccc(F)c(F)c2)nc2cncnc21 | 2000 nM (active) | 
CCCC1C(=O)N(c2ccccc2)C1c1ccccc1 (stereo not drawn) | 12600 nM (active) | 
O=C(CCC(=O)c1cccs1)OCC(=O)N1CCN(C(=O)c2ccco2)CC1 | inactive | 
Cc1nc2cnc(N3CCN(C)CC3)nc2n(C)c1=O | 12600 nM (active) | 
CS(=O)(=O)N(CC(=O)Nc1c(F)cccc1F)c1ccc(C23CC4CC(CC(C4)C2)C3)cc1 | inactive | 
NS(=O)(=O)c1cc2c(cc1Cl)N[C@@H](C(Cl)Cl)NS2(=O)=O | inactive | 
FC(F)(F)c1cc(CN2CCCC3(CCNCC3)C2)cc(C(F)(F)F)c1 | inactive | 
COC(=O)N1CCC2(CC1)CN(c1ccccn1)C2 | inactive | 
O=C(Nc1cccc(C(F)(F)F)c1)N(Cc1ccc(Cl)cc1)CC(O)C(F)(F)F (stereo not drawn) | 12600 nM (active) | 
CCCCN=c1sc(C(=O)OC)cc(=O)n1CCCC | 251 nM (active) | 
CC1CCC(C(=O)NC(C(=O)N2CCC(N3CCCCC3)CC2)C(C)C)CC1 (stereo not drawn) | inactive | 
O=C(CSc1nc2ccc([N+](=O)[O-])cc2s1)c1ccc2ccccc2c1 | 3160 nM (active) | 
CCNc1ncc2nc(-c3ccc(OC)cc3)c(=O)n(-c3ccc(OC)cc3)c2n1 | inactive | 
O=C1C2C3C=CC(C3)C2C(=O)N1c1ncn[nH]1 (stereo not drawn) | inactive | 
CCOC(=O)c1cnc(N(C)C)nc1SC(=N)N |  | -22.6% [at 2.29 µM]
C/C(=N\Nc1nc(N)cc(Cl)n1)c1cccc([N+](=O)[O-])c1 | 11200 nM (active) | 
Nc1c(C(=O)NCc2ccccc2)sc2nc3c(cc12)C(=O)CCC3 | 20000 nM (active) | 
COC(=O)[C@@]1(Cc2ccc(F)cc2)[C@H]2c3cc(C(=O)N(C)C)n(Cc4ccc(C(F)(F)F)nc4)c3C[C@H]2CN1C(=O)c1ccccc1 | inactive | 
Clc1ccccc1-c1nc(-n2ccnc2)c2ccccc2n1 | 158 nM (active) | 

SMILES | AC50 | activity, negative = inhibition
CC1CCCC(NC(=O)C2CCN(S(=O)(=O)N3CCOCC3)CC2)C1C (stereo not drawn) | inactive | 
Cc1cc(C)c(NC(=O)CS(=O)CC(=O)NCCCc2ccccc2)c(C)c1 (stereo not drawn) | inactive | 
CC#CCOC(=O)c1c(C)nc2sc3c(c2c1N)CC[C@@H](O)C3 | 25.1 nM (active) | 
CC(=O)O[C@]12CC[N@+]3(C)CCCC[C@@H]3[C-]1Nc1ccccc12 |  | -11% [at 11.4 µM]
Cc1nc2nc(C)c(CCC(=O)NCCCN3CCN(c4cccc(Cl)c4)CC3)c(C)n2n1 | inactive | 
O=C(O)c1ccccc1OP(=O)(O)O |  | -1.68% [at 25.6 µM]
COc1ccc(-c2cc(C(F)(F)F)nc(NC3CCCC3)n2)cc1OC | 2820 nM (active) | 
CO[C@@H]1COC(=O)[C@H]2CCCN2C(=O)[C@@H](C)COC(=O)CCC[C@H]1C |  | 6.36% [at 11.4 µM]
COC(=O)[C@@H]1C[C@H]1[C@@H](NC(=O)c1ccccc1)c1ccccc1 | 5010 nM (active) | 
CC(=O)n1nc(-c2ccco2)nc1N | 10000 nM (active) | 
COc1ccccc1-c1ccc2ncnc(NCc3cnc(C)cn3)c2c1 | 6310 nM (active) | 
N#Cc1ccc(CN2CCC3(CC2)CCN(C(=O)c2ccncc2)CC3)cc1 | inactive | 
COc1ccccc1NC(=O)CN1CCC(C(=O)c2ccc(F)cc2)CC1 | inactive | 
c1ccc(Nc2ncnc3ccc(-c4ccoc4)cc23)cc1 | 1580 nM (active) | 
COc1ccccc1N1CCN(C(=O)/C=C/c2ccc3c(c2)OCO3)CC1 | 25100 nM (active) | 
CCCNC1CCS(=O)(=O)C1 (stereo not drawn) | inactive | 
NCCNS(=O)(=O)c1ccc(N)cc1 |  | -3.44% [at 11.4 µM]
c1ccc(-n2ncc3c(NCCCN4CCOCC4)ncnc32)cc1 | inactive | 
Fc1ccc(Nc2nc(-c3ccoc3)nc3ccccc23)cc1 | 316 nM (active) | 
c1csc(CNc2nc(-c3ccc4c(c3)OCO4)nc3ccccc23)c1 | 794 nM (active) | 
N#Cc1cccc(-c2nc(NCc3ccccc3)c3ccccc3n2)c1 | 398 nM (active) | 
O=C(CSc1ccc(Cl)cc1)Nc1ccc(N2CCN(c3ccccc3)CC2)c(F)c1 | inactive | 
O=C(O)c1ccccc1Nc1cccc(OCc2ccc3ccccc3n2)c1 | 1000 nM (active) | 
O=c1cc(CF)[nH]c(=S)[nH]1 |  | -23.3% [at 11.4 µM]
Cc1cnc(CNc2nc(-c3cccnc3)nc3ccccc23)cn1 | 2510 nM (active) | 
Cc1ccc(Oc2nc(-c3ccccc3)ncc2S(C)(=O)=O)cc1 | 2820 nM (active) | 

SMILES | AC50 | activity, negative = inhibition
C=C(CC)C(=O)c1ccc(OCC(=O)O)c(Cl)c1Cl | inactive | 
Cn1c(=O)c2c(nc(NCCNc3nc4c(c(=O)n(C)c(=O)n4C)n3C)n2C)n(C)c1=O |  | -0.53% [at 11.4 µM]
Cc1c2cnccc2c(C)c2c1c1ccccc1n2CCOC(=O)c1ccccc1 | 79.4 nM (active) | 
CCNc1ncc2nc(C)c(=O)n(Cc3cccc(OC)c3)c2n1 | 3160 nM (active) | 
COc1ccc(O[C@H]2C=C[C@@H](c3ccccc3)O[C@H]2CO/N=C2/c3cc(OC)ccc3O[C@@H](c3cccc(OC)c3)[C@H]2O)cc1 |  | 1.3% [at 11.4 µM]
CCCc1ncc(C[n+]2ccccc2C)c(N)n1 |  | -1.54% [at 25.6 µM]
CCCCNc1ccc(C(=O)OCCOCCOCCOCCOCCOCCOCCOCCOCCOC)cc1 | inactive | 
Cc1sc2ccccc2[n+]1CCC(=O)O |  | -3.71% [at 11.4 µM]
O=C(Nc1ccccc1Cl)c1ccn[nH]1 | 794 nM (active) | 
Cc1ccc(Nc2ccc(-n3ccnc3)nn2)cc1C | 158 nM (active) | 
NC(=O)c1ccc[n+](CC(=O)OCCC23CC4CC(CC(C4)C2)C3)c1 | inactive | 
COc1ccccc1CN1CCCC2(CCN(C(=O)c3ccco3)CC2)C1 | inactive | 
C[N+](C)(C)c1ncnc2c1ncn2[C@@H]1CCCCO1 |  | 2.33% [at 2.29 µM]
COc1cccc(Cn2c(=O)c(-c3cc(F)cc(F)c3)nc3cnc(N(C)C)nc32)c1 | inactive | 
c1ccc2c(Nc3ccncc3)nc(-c3ccoc3)nc2c1 | 158 nM (active) | 
C[N+]1(CCC(=O)c2ccco2)CC2CCC(CC2)C1 (stereo not drawn) |  | -10.2% [at 11.4 µM]
C/C(=C\C(=O)c1ccc(Br)cc1)NCc1ccc2c(c1)OCO2 | 1410 nM (active) | 
Clc1ccc(Cn2c(CN3CCCC3)nc3ccccc32)cc1 | 10000 nM (active) | 
CCN1CCN(C(=O)CCc2nc3ccccc3c(=O)[nH]2)CC1 | inactive | 
Cn1cc(-c2nc3cncnc3n(C3CC3)c2=O)c2ccccc21 | 200 nM (active) | 
CCC(=O)c1ccc(OCC(O)CN2CCCCC2)cc1 (stereo not drawn) | inactive | 
CC(C)c1ccc2c(c1)C(c1ccc(N3CCOCC3)cc1)=NNC(c1cccs1)=N2 | 3160 nM (active) | 
CS(=O)(=O)Nc1cccc(-c2nc(NCc3cccs3)c3ccccc3n2)c1 | 1000 nM (active) | 
O=C(c1cnccn1)N1CCC[C@@]2(CCN(c3ccncc3)C2)C1 | inactive | 
CC1CCN(C(=O)CN(C)S(=O)(=O)c2cccc3nsnc23)CC1 | inactive | 
